The source of these data is paper PMC12820563, “FoxP3 forms a head-to-head dimer in vivo and stabilizes its multimerization on adjacent microsatellites”.

The full ranking holds about 16,000 sequences; the median of “rpm ratio (pull-down/input)” is about 0.5, and the highest 2% start at about 5.5. The entries come from a sample that favours the highest values as a whole.

This assay addresses T1, MBP-FoxP3dN (Mus musculus, UniProt Q99JB6 188-423).
T1 sequence: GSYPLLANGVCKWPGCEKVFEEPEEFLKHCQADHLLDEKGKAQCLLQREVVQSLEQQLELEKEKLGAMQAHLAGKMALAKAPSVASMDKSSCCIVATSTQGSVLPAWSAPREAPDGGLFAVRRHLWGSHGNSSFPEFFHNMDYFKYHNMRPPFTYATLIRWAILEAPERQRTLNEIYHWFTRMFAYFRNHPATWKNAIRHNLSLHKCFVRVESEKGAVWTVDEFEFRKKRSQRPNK
As to the kind of experiment: PD-seq (MBP pull-down with sequencing); 20 mM Tris-HCl pH 7.5, 100 mM NaCl, 1.5 mM MgCl2, 0.4 uM protein, 0.1 uM dsDNA library, 30 min, room temperature, amylose pull-down; high values mean tight binding. The note with it: protein: recombinant; tags: His6-MBP; chain copies: 2; dsDNA, one strand shown. In outline:
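Binding is given as reads-per-million enrichment, pull-down over input, with replicates pooled. The bait was an N-terminus-lacking mouse FoxP3 or FoxP1 fragment with a His6-MBP tag, expressed in E. coli and used at 0.4 µM with 0.1 µM Klenow-filled degenerate double-stranded DNA library for 30 min at room temperature in Tris pH 7.5 buffer with NaCl and MgCl2. Amylose resin pull-down with three washes was followed by proteinase K release, PCR barcoding and Illumina sequencing.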
For the sequence “GATGATTGTTCTCCCAGCTGATGAATTTGCTTTTTCGAGTAAACAAATTTTCCTAATCTTTCTGTTCAAGCGCCATCTAC”, the binding signal is 5.38 RPM ratio (pull-down/input).

On to “GATGATTGTTCTCCCAGCTGATGAATTACGTTGCTCGAGTAAACAAATTTTCCTAATCTTTCTGTTCAAGCGCCATCTAC”, for which the binding signal is 1.14 RPM ratio (pull-down/input).

Consider “GATGATTGTTCTCCCAGCTGATGAATTTAGATTCTCGAGTAAACAAATTTTCCTAATCTTTCTGTTCAAGCGCCATCTAC”, for which the binding signal is 0.815 RPM ratio (pull-down/input).

For “GATGATTGTTCTCCCAGCTGATGAATTCTAGCATTCGAGTAAACAAATTTTCCTAATCTTTCTGTTCAAGCGCCATCTAC”, the binding signal is 5.17 RPM ratio (pull-down/input).

With “GATGATTGTTCTCCCAGCTGATGAATTGAAGGGATCGAGTAAACAAATTTTCCTAATCTTTCTGTTCAAGCGCCATCTAC”, the binding signal was 0.265 RPM ratio (pull-down/input).

Regarding “GATGATTGTTCTCCCAGCTGATGAATTTATTTAGTCGAGTAAACAAATTTTCCTAATCTTTCTGTTCAAGCGCCATCTAC”, the binding signal was 5.5 RPM ratio (pull-down/input).

As for “GATGATTGTTCTCCCAGCTGATGAATTTATTTTGTCGAGTAAACAAATTTTCCTAATCTTTCTGTTCAAGCGCCATCTAC”, the binding signal is 5.94 RPM ratio (pull-down/input).

Turning to “GATGATTGTTCTCCCAGCTGATGAATTTCCGTGGTCGAGTAAACAAATTTTCCTAATCTTTCTGTTCAAGCGCCATCTAC”, the binding signal is 0.282 RPM ratio (pull-down/input).

As to “GATGATTGTTCTCCCAGCTGATGAATTGTAATTGTCGAGTAAACAAATTTTCCTAATCTTTCTGTTCAAGCGCCATCTAC”, the binding signal was 2.31 RPM ratio (pull-down/input).

On to “GATGATTGTTCTCCCAGCTGATGAATTTTGTTGATCGAGTAAACAAATTTTCCTAATCTTTCTGTTCAAGCGCCATCTAC”, for which the binding signal is 7.34 RPM ratio (pull-down/input).

Turning to “GATGATTGTTCTCCCAGCTGATGAATTTGAGTTTTCGAGTAAACAAATTTTCCTAATCTTTCTGTTCAAGCGCCATCTAC”, the binding signal is 0.885 RPM ratio (pull-down/input).

Turning to “GATGATTGTTCTCCCAGCTGATGAATTGTTTATGTCGAGTAAACAAATTTTCCTAATCTTTCTGTTCAAGCGCCATCTAC”, the binding signal was 7 RPM ratio (pull-down/input).

As to “GATGATTGTTCTCCCAGCTGATGAATTAGGTGGCTCGAGTAAACAAATTTTCCTAATCTTTCTGTTCAAGCGCCATCTAC”, the binding signal was 0.625 RPM ratio (pull-down/input).

For the sequence “GATGATTGTTCTCCCAGCTGATGAATTGTTTTCGTCGAGTAAACAAATTTTCCTAATCTTTCTGTTCAAGCGCCATCTAC”, the binding signal is 3.95 RPM ratio (pull-down/input).

On to “GATGATTGTTCTCCCAGCTGATGAATTTGTGTTCTCGAGTAAACAAATTTTCCTAATCTTTCTGTTCAAGCGCCATCTAC”, for which the binding signal was 6.29 RPM ratio (pull-down/input).

As to “GATGATTGTTCTCCCAGCTGATGAATTAAGGGAGTCGAGTAAACAAATTTTCCTAATCTTTCTGTTCAAGCGCCATCTAC”, the binding signal is 0.249 RPM ratio (pull-down/input).

Turning to “GATGATTGTTCTCCCAGCTGATGAATTGAAGTCTTCGAGTAAACAAATTTTCCTAATCTTTCTGTTCAAGCGCCATCTAC”, the binding signal was 0.312 RPM ratio (pull-down/input).

As for “GATGATTGTTCTCCCAGCTGATGAATTACGTTGGTCGAGTAAACAAATTTTCCTAATCTTTCTGTTCAAGCGCCATCTAC”, the binding signal is 1.3 RPM ratio (pull-down/input).

Regarding “GATGATTGTTCTCCCAGCTGATGAATTCCGCAAATCGAGTAAACAAATTTTCCTAATCTTTCTGTTCAAGCGCCATCTAC”, the binding signal was 0.692 RPM ratio (pull-down/input).

As for “GATGATTGTTCTCCCAGCTGATGAATTCCTCGCTTCGAGTAAACAAATTTTCCTAATCTTTCTGTTCAAGCGCCATCTAC”, the binding signal was 0.285 RPM ratio (pull-down/input).

With “GATGATTGTTCTCCCAGCTGATGAATTTAACGAGTCGAGTAAACAAATTTTCCTAATCTTTCTGTTCAAGCGCCATCTAC”, the binding signal was 0.208 RPM ratio (pull-down/input).

For “GATGATTGTTCTCCCAGCTGATGAATTGAATATTTCGAGTAAACAAATTTTCCTAATCTTTCTGTTCAAGCGCCATCTAC”, the binding signal is 0.671 RPM ratio (pull-down/input).

With “GATGATTGTTCTCCCAGCTGATGAATTAGTTTCTTCGAGTAAACAAATTTTCCTAATCTTTCTGTTCAAGCGCCATCTAC”, the binding signal was 2.72 RPM ratio (pull-down/input).

With “GATGATTGTTCTCCCAGCTGATGAATTGCGCATTTCGAGTAAACAAATTTTCCTAATCTTTCTGTTCAAGCGCCATCTAC”, the binding signal was 8.05 RPM ratio (pull-down/input).

Take “GATGATTGTTCTCCCAGCTGATGAATTTCCCTTCTCGAGTAAACAAATTTTCCTAATCTTTCTGTTCAAGCGCCATCTAC”: the binding signal is 0.295 RPM ratio (pull-down/input).

On to “GATGATTGTTCTCCCAGCTGATGAATTTGGCTGTTCGAGTAAACAAATTTTCCTAATCTTTCTGTTCAAGCGCCATCTAC”, for which the binding signal was 1.17 RPM ratio (pull-down/input).

As for “GATGATTGTTCTCCCAGCTGATGAATTTTGTGATTCGAGTAAACAAATTTTCCTAATCTTTCTGTTCAAGCGCCATCTAC”, the binding signal was 5.26 RPM ratio (pull-down/input).

As to “GATGATTGTTCTCCCAGCTGATGAATTGATTATGTCGAGTAAACAAATTTTCCTAATCTTTCTGTTCAAGCGCCATCTAC”, the binding signal was 1.86 RPM ratio (pull-down/input).

For “GATGATTGTTCTCCCAGCTGATGAATTTATTCTTTCGAGTAAACAAATTTTCCTAATCTTTCTGTTCAAGCGCCATCTAC”, the binding signal is 0.542 RPM ratio (pull-down/input).

Regarding “GATGATTGTTCTCCCAGCTGATGAATTTAGCCCGTCGAGTAAACAAATTTTCCTAATCTTTCTGTTCAAGCGCCATCTAC”, the binding signal is 1.59 RPM ratio (pull-down/input).

Take “GATGATTGTTCTCCCAGCTGATGAATTCAACACCTCGAGTAAACAAATTTTCCTAATCTTTCTGTTCAAGCGCCATCTAC”: the binding signal was 0.553 RPM ratio (pull-down/input).

For the sequence “GATGATTGTTCTCCCAGCTGATGAATTAGGAGGGTCGAGTAAACAAATTTTCCTAATCTTTCTGTTCAAGCGCCATCTAC”, the binding signal is 0.318 RPM ratio (pull-down/input).

Consider “GATGATTGTTCTCCCAGCTGATGAATTTTTTGTTTCGAGTAAACAAATTTTCCTAATCTTTCTGTTCAAGCGCCATCTAC”, for which the binding signal was 0.423 RPM ratio (pull-down/input).

Consider “GATGATTGTTCTCCCAGCTGATGAATTTTTTTTTTCGAGTAAACAAATTTTCCTAATCTTTCTGTTCAAGCGCCATCTAC”, for which the binding signal was 0.217 RPM ratio (pull-down/input).

Regarding “GATGATTGTTCTCCCAGCTGATGAATTCAGCATTTCGAGTAAACAAATTTTCCTAATCTTTCTGTTCAAGCGCCATCTAC”, the binding signal is 5.86 RPM ratio (pull-down/input).

In the case of “GATGATTGTTCTCCCAGCTGATGAATTTCGTCAATCGAGTAAACAAATTTTCCTAATCTTTCTGTTCAAGCGCCATCTAC”, the binding signal was 0.411 RPM ratio (pull-down/input).

On to “GATGATTGTTCTCCCAGCTGATGAATTTGTTGCCTCGAGTAAACAAATTTTCCTAATCTTTCTGTTCAAGCGCCATCTAC”, for which the binding signal is 7.02 RPM ratio (pull-down/input).

Consider “GATGATTGTTCTCCCAGCTGATGAATTGAACTGGTCGAGTAAACAAATTTTCCTAATCTTTCTGTTCAAGCGCCATCTAC”, for which the binding signal was 0.209 RPM ratio (pull-down/input).
